{
  "source": "PubChem BioAssay AID431",
  "about": "(Sanford-Burnham Center for Chemical Genomics, 2006)",
  "note": "About 1,100 (1.7%) of roughly 63,000 compounds were called active. For the sample, actives were picked, then their nearest neighbours and some compounds at random. Entries with a potency or affinity are not part of this list. Unmarked numbers belong to inactive results.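 How the source made its calls: active means compounds whose percent cytotoxicity in the single-dose primary screen, scaled between solvent and toxic-drug controls, exceeds 50; inactive means the rest.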",
  "data": [
    {"assay": "viability loss of HPDE-C7K cells – cell-based, fluorescence, HTS, primary screen (AID 431);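 further: 0% = DMSO solvent wells and 100% = doxorubicin-treated wells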", "settings": "HPDE-C7K KRASV12 cells, Alamar Blue viability, 48 h; at 10 µM; hits give high values", "values": [
      {"smiles": "Cn1c(NCc2ccccc2)nc2c1c(=O)n(Cc1ccccc1)c(=O)n2C", "cytotoxicity": "-0.5%"},
      {"smiles": "Cc1ccc(C)c(Oc2nnnn2-c2ccccc2)c1", "cytotoxicity": "-2.3%"},
      {"smiles": "O=C(c1ccccc1C(=O)N1CCN(c2ccccc2F)CC1)N1CCN(c2ccccc2F)CC1", "cytotoxicity": "4%"},
      {"smiles": "Cc1nc(C)c(-c2csc(NCc3ccco3)n2)s1", "cytotoxicity": "-14.9%"},
      {"smiles": "Nc1ccc(-c2nc3ccc(-c4nc5ccccc5o4)cc3[nH]2)cc1", "cytotoxicity": "66.5% (active)"},
      {"smiles": "Cc1ccc(-c2nc3cccnc3o2)cc1NC(=O)COc1ccc(Cl)cc1C", "cytotoxicity": "0.4%"},
      {"smiles": "Cc1ccc(S(=O)(=O)Nc2ccc3c(c2)nc2n3CCN(Cc3ccccc3)C2)cc1", "cytotoxicity": "6.9%"},
      {"smiles": "COC(=O)c1ccc(Oc2cc(C)nc(NCc3ccccc3)n2)cc1", "cytotoxicity": "1.6%"},
      {"smiles": "Nc1nc(F)nc2c1ncn2[C@@H]1O[C@H](CO)[C@@H](O)[C@@H]1O", "cytotoxicity": "42.7%"},
      {"smiles": "Cc1ccc2c(c1)NC(=O)C(CC(=O)NCCCN1CCCC1=O)O2", "note": "(configuration not stated)", "cytotoxicity": "-1%"},
      {"smiles": "c1ccc2c(c1)nc(N1CCOCC1)c1c3ccccc3[nH]c21", "cytotoxicity": "-52.3%"},
      {"smiles": "O=C(Nc1ccc(Oc2ccc(NC(=O)c3ccco3)c(NC(=O)c3ccco3)c2)cc1)c1ccco1", "cytotoxicity": "29.9%"},
      {"smiles": "Cc1cc(C)n2nc(-c3cccnc3)nc2n1", "cytotoxicity": "2.1%"},
      {"smiles": "Cc1cccc(OCC(=O)OCC(=O)c2c(N)n(C)c(=O)n(C)c2=O)c1", "cytotoxicity": "3%"},
      {"smiles": "COC(=O)CSc1ncnc2c1sc1nc(-c3ccco3)c3c(c12)CC(C)(C)OC3", "cytotoxicity": "15.4%"},
      {"smiles": "COc1ccc(-c2nnc3n2-c2ccccc2SC3)cc1OC", "cytotoxicity": "0%"},
      {"smiles": "CCOC(=O)c1ccc(Oc2nc(SC)nc(N(C)C)n2)cc1", "cytotoxicity": "-21.1%"},
      {"smiles": "COc1c(C)cc(Br)cc1C(=O)Nc1ccc(N2CCN(S(C)(=O)=O)CC2)cc1", "cytotoxicity": "1.2%"},
      {"smiles": "O=C(CC(c1ccccc1)c1cc(Cl)ccc1O)N1CCOCC1", "note": "(configuration not stated)", "cytotoxicity": "10.5%"},
      {"smiles": "CCCSc1nnc(Sc2nnnn2-c2ccccc2)s1", "cytotoxicity": "88.2% (active)"},
      {"smiles": "O=C(NCc1cccs1)c1noc2c1CCCC2", "cytotoxicity": "5.2%"},
      {"smiles": "NS(=O)(=O)c1ccc(NC=C2C(=O)OC3(CCCCC3)OC2=O)cc1", "cytotoxicity": "8.5%"},
      {"smiles": "CCC(C)NC(=O)CN(c1ccc2c(c1)OCO2)S(=O)(=O)c1c(C)n[nH]c1C", "note": "(configuration not stated)", "cytotoxicity": "3.1%"},
      {"smiles": "CC1=C(C(=O)OC(C)C)C(c2cccs2)N2C(=O)CCSC2=N1", "note": "(configuration not stated)", "cytotoxicity": "10.1%"},
      {"smiles": "CCCCS(=O)(=O)c1sc2nc3c(cc2c1N)CCCC3", "cytotoxicity": "-4.6%"},
      {"smiles": "CSc1nc2sc3c(c2c2nnnn12)CCC3", "cytotoxicity": "6.6%"},
      {"smiles": "Cc1cccn2c(=O)c3cc(C(=O)N4CCN(C(=O)c5ccco5)CC4)n(C)c3nc12", "cytotoxicity": "-8.8%"},
      {"smiles": "O=C(CSc1nc2ccccc2s1)NC(=O)NCc1ccco1", "cytotoxicity": "87.6% (active)"},
      {"smiles": "O=C(Nn1c(C2CC2)nc2ccccc2c1=O)c1ccco1", "cytotoxicity": "-1.6%"},
      {"smiles": "Cc1ccc(S(=O)(=O)NC(=NCC(=O)O)c2ccccc2)cc1", "cytotoxicity": "5.9%"},
      {"smiles": "O=C(Nc1nc2c(s1)C(=O)CCC2)c1ccccc1", "cytotoxicity": "-6.7%"},
      {"smiles": "CCOC(=O)C1=C(C)NC(SCC(=O)Nc2cc(C)on2)=C(C#N)C1c1cccs1", "note": "(configuration not stated)", "cytotoxicity": "32.3%"},
      {"smiles": "COc1cc(C(=O)NCc2ccc(-c3nc4ccccc4o3)cc2)cc(OC)c1OC", "cytotoxicity": "2.5%"},
      {"smiles": "CC(=O)c1ccc(C(=O)Nc2ccc(N3CCOCC3)cc2)cc1", "cytotoxicity": "-18.3%"},
      {"smiles": "NC(=O)C1CCCN(Cc2ccc(Cl)cc2)C1", "note": "(configuration not stated)", "cytotoxicity": "-10.3%"},
      {"smiles": "COc1ccc(-c2nc3ccccc3s2)cc1O", "cytotoxicity": "-3.4%"},
      {"smiles": "COc1cccc(-c2nnc(NC(C)=O)o2)c1", "cytotoxicity": "9.5%"},
      {"smiles": "Cc1cc(C(=O)CN2C(=O)NC(c3ccccc3)(c3ccccc3)C2=O)c(C)n1Cc1ccco1", "cytotoxicity": "3.5%"},
      {"smiles": "CCn1c2ccccc2c2cc(Nc3cc(C)nc4ncnn34)ccc21", "cytotoxicity": "74.4% (active)"},
      {"smiles": "CCn1c(=O)c(C(=O)NCCc2ccccc2)c(O)c2ccccc21", "cytotoxicity": "-11.5%"},
      {"smiles": "CSCC[C@@H](Nc1nc(-c2ccccc2)nc2c1oc1ccccc12)C(=O)O", "cytotoxicity": "20%"},
      {"smiles": "CN(C)c1oc(-c2ccc(OCc3ccccc3)cc2)nc1C#N", "cytotoxicity": "-8.5%"},
      {"smiles": "CCOC(=O)c1[nH]c2c(c1C)C(=O)CC(c1ccc(OC)c(OC)c1)C2", "note": "(configuration not stated)", "cytotoxicity": "-13.1%"},
      {"smiles": "O=S(=O)(c1ccc(-c2cn3ccccc3n2)cc1)N1CCOCC1", "cytotoxicity": "-9.8%"},
      {"smiles": "COCCOC(=O)c1[nH]c2c(c1C)C(=O)CC(c1cc(OC)ccc1OC)C2", "note": "(configuration not stated)", "cytotoxicity": "-6.8%"},
      {"smiles": "CCOC(=O)CC(=O)Nc1nnc(CC(C)C)s1", "cytotoxicity": "-10.3%"},
      {"smiles": "CC(C)(C)C1CCc2nc(NC(=O)Cc3cn4ccsc4n3)sc2C1", "note": "(configuration not stated)", "cytotoxicity": "52.5% (active)"},
      {"smiles": "CCCC1COC(Cn2cncn2)(c2ccc(C)cc2)O1", "note": "(configuration not stated)", "cytotoxicity": "-8.6%"},
      {"smiles": "CCN(CC)C(=O)Oc1ccc2c(=O)c(-c3ccc(OC)cc3)c(C)oc2c1", "cytotoxicity": "4.7%"},
      {"smiles": "O=C(Nc1ccc(OC(=O)c2ccco2)cc1)c1ccco1", "cytotoxicity": "-0.1%"},
      {"smiles": "c1coc(-c2nc(-c3ccco3)c(-c3ccco3)nc2-c2ccco2)c1", "cytotoxicity": "-1.8%"},
      {"smiles": "CCS(=O)(=O)N1CCN(c2cccc(C)c2C)CC1", "cytotoxicity": "-2.5%"},
      {"smiles": "CN(C)c1oc(-c2ccc(OCc3ccc(Cl)cc3)cc2)nc1C#N", "cytotoxicity": "51.7% (active)"},
      {"smiles": "Cc1sc2nc(SCC(=O)c3cccs3)n(Cc3ccco3)c(=O)c2c1C", "cytotoxicity": "31.6%"},
      {"smiles": "Nc1nc(NC(=O)c2cccnc2)nn1-c1ccccc1", "cytotoxicity": "0.1%"},
      {"smiles": "CCOC(=O)c1cc2c(c(CSc3nc4ccccc4c(=O)n3Cc3ccco3)c1)OCOC2", "cytotoxicity": "62.1% (active)"},
      {"smiles": "CC1CC(C)CN(C(=O)CCCn2c(=S)[nH]c3ccccc3c2=O)C1", "note": "(configuration not stated)", "cytotoxicity": "-3.1%"},
      {"smiles": "CCc1cccc(Nc2cc(C)nc3ncnn23)c1", "cytotoxicity": "-4.4%"},
      {"smiles": "COc1ccccc1-c1cc(C(F)(F)F)nc(S(=O)(=O)CCCC(=O)N2CCCCC2C)n1", "note": "(configuration not stated)", "cytotoxicity": "50.1% (active)"},
      {"smiles": "Cc1c(C#N)c2ccccc2n1CC(=O)NCCc1c[nH]c2ccccc12", "cytotoxicity": "-3.8%"},
      {"smiles": "CCN1C(=O)CS/C1=N\\c1nccs1", "cytotoxicity": "-4.6%"},
      {"smiles": "COc1cc(C2c3c(n[nH]c3C)C(=O)N2c2ccc(C)cc2)ccc1O", "note": "(configuration not stated)", "cytotoxicity": "58% (active)"}
    ]}
  ]
}
